BAZ2B block: inhibitors of human BAZ2B bromodomain. Q9UIF8. AlphaScreen BAZ2B-H3K14Ac peptide displacement. Potency, µM (titrated, usually from 114 µM), actives largely listed as inhibitors. 360,000 tested, 4.4% active. AID 504333; note: nearly all actives have a fitted effect of over 60% in size
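AlphaScreen displacement: compounds (up to 110uM) incubated 30 min at room temperature with a preformed 50 nM BAZ2B/50 nM biotinylated H3K14Ac peptide complex in PBS pH 7.4 with Tween-20. Donor and acceptor beads at 10 ug/mL final added, 20 min light-protected before reading.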
JMJD2A Tudor inh: blocks the human JMJD2A Tudor domain. AlphaScreen JMJD2A-Tudor / H3K4me3 peptide binding. Potency, µM (doses to about 114 µM), most hits filed as inhibitors. 390,000 tested, 4.4% active. AID 504339; note: nearly all actives have a fitted effect of over 50% in size
Six1-Eya2 blk: Six1/Eya2 interaction inhibition; Q15475+O00167; AlphaScreen GST-Six1/His-Eya2 binding, biochemical; hits give low values; activity change, % (concentration not given with the values); 360,000 tested, 0.56% active; in the data active = activity change below about -65%; inconclusive = mostly about -30% to -63%
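GST-Six1 + His-Eya2 (5X stock: 250/500 nM); Tris pH 8.0, 300 mM NaCl, 0.05% BSA, 0.02% Tween 20; GSH donor/Ni acceptor beads; 1 h 37 °C dark; AlphaScreen readout.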
HP1b binding inh: blocks HP1-beta chromodomain binding to methylated histone tails. 390,000 tested, 0.56% active. P83916. AID 540317. Potency, µM (titrated, usually from 114 µM), hits mostly inhibitors. AlphaScreen HP1-beta / biotin-H3K9me3 peptide binding; note: nearly all actives have a fitted effect of over 70% in size
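Compound inhibition of the preformed complex between 50 nM HP1-beta and 50 nM biotinylated H3K9me3 peptide was read by AlphaScreen. Buffer was PBS pH 7.4 with 0.01% Tween-20. Incubations ran 30 min at room temperature, with 10 ug/mL donor/acceptor beads.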
G9a inh: blocks human histone lysine methyltransferase G9a. Q96KQ7. AID 504332. Potency, µM (top dose mostly 102 µM), usual class: inhibitors. 350,000 tested, 8.8% active. G9a H3K9 monomethylation, AlphaScreen, 2 h; note: nearly all actives have a fitted effect of over 75% in size
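Readings reflect AlphaScreen signal from monomethyl-H3K9 antibody detection. HMT at 20 nM; substrate b-H3K9 500 nM; cofactor SAM 20 uM; 2 h RT reaction; compounds tested as titrations in qHTS with 15 min preincubation.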
CtBP-E1A blk: CtBP/E1A binding inhibition | AlphaScreen GST-E1A/His-CtBP binding, 1536-well; hits give low values | activity change, % (concentration not given with the values) | AID 651724 | 340,000 tested, 0.49% active; in the data active = activity change below about -65%; inconclusive = mostly about -30% to -63%
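AlphaScreen with 125 nM GST-E1A and 125 nM His-CtBP (5X stocks) in Tris pH 8.0, 300 mM NaCl, BSA, Tween 20, TCEP. Compounds preincubated 2 h at 37 deg C, then glutathione donor/nickel acceptor beads added for 1 h at 37 deg C in dark.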
Large screens that a line does not name were inactive; ! = a repeat was not active. Shown are actives, neighbours in structure and some others; about 10% of the full set was active somewhere. Unless noted, calls come from the whole dose curve; as a rule, active = well fitted inhibition curve with a large enough effect; inconclusive = small, poorly fitted or top-dose-only effect; inactive = no such curve, though single readings can be large or run the other way.

O=C(CSc1nc2ccccc2c(=O)n1Cc1ccco1)NCc1ccco1	BAZ2B block inconclusive, JMJD2A Tudor inh 56µM, G9a inh inconclusive
CC(C)Oc1ccc(CNC(=O)c2ccc3c(c2)N(C)CCS3)cc1	BAZ2B block inconclusive, JMJD2A Tudor inh inconclusive, G9a inh 56.2µM
COc1ccc(-c2noc3c2-c2nc(-c4ccccc4F)sc2CC3)cc1	G9a inh 22µM
COc1ccc(-c2cc3nc4c(c(=O)n3[nH]2)CCC4)cc1	none
O=c1cnnc(SCc2ccc([N+](=O)[O-])cc2)[nH]1	none (no result: BAZ2B block)
CCOC(=O)[C@]12CCC=C1N(Cc1ccccc1)C(=O)[C@H](CC(=O)N1CCOCC1)C2	none (no result: BAZ2B block, JMJD2A Tudor inh, HP1b binding inh, G9a inh)
COc1ccc(C2CC(=O)NC(NC(=O)c3ccc(Br)cc3)=N2)c(OC)c1OC (centres undefined)	none (no result: Six1-Eya2 blk, CtBP-E1A blk)
CC(C(=O)Nc1ccccc1C(=O)N1CCOCC1)N(c1ccccc1)S(C)(=O)=O (centres undefined)	JMJD2A Tudor inh 39.8µM, HP1b binding inh inconclusive
CCc1ccc(-c2cc(C)no2)cc1S(=O)(=O)NCc1ccco1	BAZ2B block inconclusive, G9a inh 71µM!
COc1ccc(C=CC(=O)c2ccc(OC)c(OC)c2O)cc1OC	JMJD2A Tudor inh 50µM, HP1b binding inh inconclusive (no result: BAZ2B block, G9a inh)
Cn1nc(-c2ccc(Cl)cc2)c2cc(C(=O)NCCN3CCOCC3)sc21	Six1-Eya2 blk inconclusive, G9a inh 71µM, CtBP-E1A blk inconclusive
COc1ccccc1OCCCCCCN1CCOCC1	BAZ2B block 50µM, JMJD2A Tudor inh 20µM, HP1b binding inh inconclusive, G9a inh 13µM
CCn1cc([N+](=O)[O-])c(C(=O)N2N=C(c3ccc(O)c(OC)c3)CC2c2ccccc2O)n1 (centres undefined)	G9a inh 39.8µM
CCOc1cccc2c1OC(c1cc(OC)c(OC)c(OC)c1)N1N=C(c3ccc(C)o3)CC21 (centres undefined)	BAZ2B block inconclusive, G9a inh 12.6µM
CC(=O)Nc1ccc(S(=O)(=O)N2CCC(C(=O)O)CC2)cc1	none
COc1ccc(N2CC(C(=O)Nc3nnc(SCC(=O)c4ccccc4)s3)CC2=O)cc1 (centres undefined)	G9a inh 13µM
Cn1c(-[n+]2c(-c3ccccc3)cc(-c3ccccc3)cc2-c2ccccc2)nc2c([N+](=O)[O-])cccc21	G9a inh 10µM
CC(=O)Nc1ccc(NC(=O)c2cccc(-c3cc4ccccc4oc3=O)c2)cc1	none
C#CCOCCOCCOCCNc1nc(N2CCN(C(=O)C([C@@H](C)CC)n3cc(C(N)CO)nn3)CC2)nc(N2CCN(C(=O)[C@H](CCC(=O)O)n3cc(C(N)[C@H](C)CC)nn3)CC2)n1 (some centres undefined)	BAZ2B block 35µM, G9a inh inconclusive (no result: JMJD2A Tudor inh, Six1-Eya2 blk, HP1b binding inh, CtBP-E1A blk)
COc1cccc(N2CC(C(=O)Nc3nnc(SCC(=O)NC4CCCC4)s3)CC2=O)c1 (centres undefined)	Six1-Eya2 blk inconclusive, G9a inh 32µM
O=C1C=C(c2ccccc2)C[C@H](c2cccs2)[C@H]1n1nnc([N+](=O)[O-])n1	BAZ2B block inconclusive, JMJD2A Tudor inh inconclusive, HP1b binding inh inconclusive, G9a inh inconclusive
O=C(C1=NOC2(C1)C(=O)Nc1ccccc12)N1CCCCC1 (centres undefined)	none (no result: BAZ2B block, JMJD2A Tudor inh, HP1b binding inh, G9a inh)
CCC(C)c1ccc(S(=O)(=O)N2CCN(C(C)CC(=O)O)CC2)cc1 (centres undefined)	JMJD2A Tudor inh 3.55µM, G9a inh 7.08µM (no result: BAZ2B block)
CC1(C)CC(=O)C(N=Nc2ccc(C(F)(F)F)cc2[N+](=O)[O-])=C(O)C1	BAZ2B block 20µM, JMJD2A Tudor inh 50µM, HP1b binding inh inconclusive (no result: G9a inh)
O=C(NCc1ccco1)C1CCN(C(=O)Cc2ccccc2)CC1	none
O=C(NC1C(=O)NNC1c1ccccc1)c1ccccc1 (centres undefined)	none
CCOc1ccc(NC(=O)CSc2nnc(-c3ccccc3)n2N)cc1	none
O=C(NCCNc1ccc(Cl)cc1[N+](=O)[O-])c1cccnc1	G9a inh inconclusive
Cc1cc(C)cc(NC(=O)CN2C(=O)c3ccccc3Sc3ccc(C(=O)N4CCCC4)cc32)c1	G9a inh inconclusive (no result: Six1-Eya2 blk, CtBP-E1A blk)
Cc1cccc(C)c1OCC(=O)Nc1ccc2c(c1)OCCO2	none
CC(C)(C)OC(=O)N1C(=O)[C@](OC(=O)c2ccccc2)(c2ccc(F)cc2)c2ccccc21	none (no result: BAZ2B block, JMJD2A Tudor inh, HP1b binding inh, G9a inh)
CCCCn1c(N)c(N(CC(C)C)C(=O)c2cccs2)c(=O)[nH]c1=O	G9a inh inconclusive
O=C(NCCCN1C(=O)c2ccccc2C1=O)OCc1ccccc1	none (no result: BAZ2B block, G9a inh)
